# Inconclusive results are not listed. The source made the active and inactive calls.
# Assay: qHTS for identification of novel therapeutic agents for treatment of microphthalmiaassociated transcription factor (MiT) renal cell carcinoma (RCC) (AID 1963991)
# Details: CellTiter-Glo, 48 h; for Potency: active = Z-AUC below -0.8 in all three lines; for z-score: stronger effect = lower value
# Description: PI: Marston Linehan Ph.D.
# Urologic Oncology Branch, Center for Cancer Research (CCR)
# National Cancer Institute (NCI), National Institute of Health (NIH), Bethesda, Maryland
# MiT-Renal Cell Carcinoma (RCC) is characterized by genomic translocations involving microphthalmia-associated transcription factor (MiT) family members TFE3, TFEB, or MITF. MiT-RCC represents a specific subtype of sporadic RCC that is predominantly seen in young patients and can present with heterogeneous histological features making diagnosis challenging. Moreover, the disease biology of this aggressive cancer is poorly understood and there is no accepted standard of care therapy for patients with advanced disease. Tumor-derived cell lines have been established from human TFE3-RCC providing useful models for preclinical studies. TFE3-RCC tumor derived cell lines and their tissues of origin were characterized by IHC and gene expression analyses. An unbiased high-throughput drug screen was performed to identify novel therapeutic agents for treatment of MiT-RCC. Potential therapeutic candidates were validated in in vitro and in vivo preclinical studies. Mechanistic assays were conducted to confirm the on-target effects of drugs. The results of a high-throughput small molecule drug screen utilizing three TFE3-RCC tumor-derived cell lines identified five classes of agents with potential pharmacological efficacy, including inhibitors of phosphoinositide-3-kinase (PI3K) and mechanistic target of rapamycin (mTOR), and several additional agents, including the transcription inhibitor Mithramycin A. Upregulation of the cell surface marker GPNMB, a specific MiT transcriptional target, was confirmed in TFE3-RCC and evaluated as a therapeutic target using the GPNMB-targeted antibody-drug conjugate CDX-011. […] The results of the high-throughput drug screen and validation studies in TFE3-RCC tumor-derived cell lines have provided in vitro and in vivo preclinical data supporting the efficacy of the PI3K/mTOR inhibitor.
# SEQUENCE No. (e.g., 1, 2, 3, etc.); […] (e.g., Cells, Incubation, Reagent, etc.); VALUE; DESCRIPTION.
# 1; Cells; 3 uL; white, solid-bottom Grenier assay plate.
# 2; Compounds; 23 nL; Kalypsis pin-tool (Wako USA).
# 3; Incubation; 48 hr; 37 C, 5% CO2, 95% humidity.
# 4; Reagent; 3 uL; CellTiter-Glo reagent (Promega).
# 5; Incubation; 15 min; room temperature.
# 6; Detection; Luminescence; ViewLux plate reader (PerkinElmer).
# NOTES (numbers refer to Sequence numbers above)
# 1. Quantitative high-throughput screening (qHTS) of 1912 pharmacologically defined small molecule compounds was conducted on three TFE3-fusion cell lines bearing three different fusion partners (UOK109, UOK124, UOK145). Briefly, 500 cells in complete growth media were plated into white, solid-bottom, 1536-well tissue culture treated plates (Grenier Cat. 789173-F) using a Multidrop Combi cassette dispenser.
# 2. Twenty-three nanoliter of 1912 pharmacologically defined small molecule compounds of the NCATS Mechanism Interrogation PlatE (MIPE) version 4.0 were added to each assay plate using a Pintool Dispenser (Wako) equipped with 1536 pin head.
# 3. Plates were covered with stainless steel gasketed lids and incubated for 48 hours at standard cell culture conditions.
# 4. Viability was assessed by adding 3uL of CellTiter-Glo detection reagent (Promega).
# 5. Plates were covered with gasket lids and incubated for 15 minutes at room temperature.
# 6. Luminescence was measured on a ViewLux plate reader (PerkinElmer). Post-screen data processing used DMSO controls as 100% viability and empty wells as 0% viability and dose response curve fitting was done for all 11 concentrations for each compound.
# [1] = TFE3-RCC UOK109 viability, measured here: UOK109 Z-AUC
# [2] = TFE3-RCC viability, measured here: UOK124 Z-AUC
# [3] = TFE3-RCC viability, measured here: UOK145 Z-AUC
# Potency is the fitted concentration of half-maximal effect.
Compound,Potency (TFE3-RCC UOK109 viability),z-score [1],z-score [2],z-score [3]
CC(C)C[C@H](NC(=O)[C@@H](NC(=O)c1cccc(-c2ccccc2)n1)[C@@H](C)O)B(O)O,469 nM (active),-1.47,-3.68,-3.39
O=C1NC(=O)C(=Cc2ccc3nccc(-c4ccncc4)c3c2)S1,833 nM (active),-1.04,-1.39,-1.83
C[C@H](O)[C@@H]1C(=O)N2C(C(=O)O)=C(S[C@@H]3CN[C@H](CNS(N)(=O)=O)C3)[C@@H](C)[C@@H]12,–,-0.714,0.967,-1.41
CN(N=O)C(=O)N[C@H]1C(O)OC(CO)[C@@H](O)[C@H]1O (stereo partly specified),–,0.19,0.37,-0.505
C[C@H]1C[C@H]2[C@@H]3CCC4=CC(=O)C=C[C@]4(C)[C@@H]3C(=O)C[C@]2(C)[C@@]1(O)C(=O)CO,–,0.188,0.279,1.74
O=C(NNC(=O)c1ccc(CNS(=O)(=O)c2ccc(F)c(Cl)c2)cc1)c1ccccc1,–,0.375,0.329,0.518
CCN1CCN(C(=O)N[C@H](C(=O)N[C@@H]2C(=O)N3C(C(=O)O)=C(CSc4nnnn4C)CS[C@@H]23)c2ccc(O)cc2)C(=O)C1=O,–,3.06,1.43,2.48
O=C(Nc1ccc(Oc2ccnc3[nH]ccc23)c(F)c1)c1cccn(-c2ccc(F)cc2)c1=O,–,0.0941,0.0675,0.349
N#CC(=C(O)c1ccc(Cl)cc1Cl)c1nc2cc(Cl)ccc2c(=O)[nH]1,–,0.465,1.29,0.266
O=C(O)C=Cc1ccc(Cn2ccnc2)cc1,–,0.607,0.722,0.686
CCCNS(=O)(=O)Nc1ncnc(OCCOc2ncc(Br)cn2)c1-c1ccc(Br)cc1,–,1.06,1.04,0.601
C[C@H](CCC(=O)O)[C@H]1CC[C@H]2[C@@H]3[C@H](O)C[C@@H]4C[C@H](O)CC[C@]4(C)[C@@H]3CC[C@]12C,–,0.305,0.277,0.171
Nc1nc(=O)n([C@H]2CSC(CO)O2)cc1F (stereo partly specified),–,0.159,0.427,0.298

# Source: PubChem BioAssay (NCATS)
